Data taken from PubChem BioAssay (EPA / NIEHS).
Activity calls are given as the source filed them. Rule for the calls: active = hit-call score of the fitted dose curve at least 0.9, where 1 is the maximum; inactive = score below 0.9.

read-out: Cytochrome P450 (CYP1A1), CYP1A1 (gene 1543); test: LTEA_HepaRG_CYP1A1: Life Technologies and Expression Analysis (LTEA) Assay for Cytochrome P450 (CYP1A1) using HepaRG (AID 2283454); conditions: mRNA level, 48 h; actives raise or lower the signal
Description: LTEA_HepaRG is a cell based, multiplexed-readout assay that uses HepaRG, a human liver cell line, with measurements taken at 48 hours after chemical dosing on a 96-well plate.LTEA_HepaRG_CYP1A1 is one of 102 assay component(s) measured in the LTEA HepaRG cell culture assay. It is a marker of NR mediated metabolism.Data from the assay component LTEA_HepaRG_CYP1A1 was analyzed into 1 endpoint. This assay endpoint, LTEA_HepaRG_CYP1A1, was analyzed with bidirectional fitting relative to DMSO as the negative control and baseline of activity. Using a type of inducible reporter, measures of mRNA induction for gain or loss-of-signal activity can be used to understand regulation of transcription factor activity. To generalize the intended target to other relatable targets, this assay endpoint is annotated to the cyp intended target family, where the subfamily is xenobiotic metabolism.
A total of 1060 chemcials from the ToxCast library were tested in eight-point concentration-response experiments. Cell culture and cytotoxicity assays were conducted at Thermo Fisher Scientific's Custom Services facility (Madison, WI). A single lot of human HepaRG cells (Thermo Fisher Scientific, Frederick, MD) was used for the cell culture experiments. 96-well format collagen type I coated plates of human HepaRG cells were prepared using established methods. Briefly, cryopreserved HepaRG cells were thawed, plated at a density of approximately 100,000 cells/well in HepaRG Thaw, Plate, and General Purpose media (HPRG770, Thermo Fisher Scientific), and incubated for 48 hours. 0.5% DMSO was selected as vehicle control to balance the requisite need of DMSO in HepaRG cultures to maintain differentiation (for example, baseline metabolism, proportions of hepatocytes vs. cholangiocytes), while enabling further hepatic receptor pathway activation (for example, PXR and CAR) in response to chemical exposure. 48 hours after plating, the culture medium was replaced with HepaRG Serum-Free Incudtion Media. Cells were exposed to each test chemical in duplicate and maintained in CO2 incubators for another 48 hours. Chemical plates were thawed to room temperature and 200x concentrations of treatment groups were prepared. 8-point conentration-reponse curves were made with the highest exposure at 100 uM, followed by half-log dilutions, all in 0.5% DMSO. Each test plate contained variouse controls, induction positive controls (1mM phenobarbital), cytotoxicity positive controls ([…] aflatoxin B1), vehicle controls (0.5% DMSO), and total lysis controls (0.5% DMSO). Cell morphology images were taken using an Essen IncuCyte FLR automated microscope, with six 96-well plates imaged in about 24 minutes. Images were captured and exported and JPEG files. Spent culture media was transfered to black-well plates for the LDH assay, and remaining media was sorted at -80 C for later use. Cells were treated with RLT buffer and frozen until shipped for gene expression analysis. Total RNA was isolated from the cell suspension in 75 uL of Buffer RLT (Qiagen, Germantown, MD 20874) by Quintiles/Expression Analysis (Durham, NC) using a custom isolation procedure. Total RNA from each plate well was transferred to a preamplification plate. Fluidigm's 96.96 Dynamic ArrayTM (Fluidigm, Amsterdam, the Netherlands) technology was used for gene expression analyses by quantitative reverse transcription polymerase chain reaction (qRT-PCR, performed by Quintiles/Expression Analysis, Durham, NC)89. Standard TaqManTM Assays (Applied Biosystems/ThermoFisher Scientific, Foster City, CA) were used to assess the expression of 93 genes selected based on their selectivity and sensitivity to important hepatic receptors known to be modulated by environmental chemicals; importance in human hepatocyte functionality; and hepatotoxicity. […]

| SMILES | AC50 | outcome |
| --- | --- | --- |
| OCCN(CCO)CCO | 73.2 µM (active) | – |
| Clc1cccc(Cl)c1Cl | 50 µM (active) | – |
| COc1ccccc1N | 68.2 µM (active) | – |
| CCCCCCCCCCCCc1cccc(S(=O)(=O)O)c1 | 51.6 µM (active) | – |
| O=C(O)C1(c2ccc3c(c2)OC[C@H](Cc2ccc(-c4ccccc4)cc2)[C@H]3O)CCCC1 | 23.3 µM (active) | – |
| Clc1cccc(Cl)c1 | 78.1 µM (active) | – |
| CN(C)C(=S)S | 64.4 µM (active) | – |
| CC(C)(C)c1ccccc1O | 50 µM (active) | – |
| Oc1cc(Cl)c(Cl)cc1Cl | 80.5 µM (active) | – |
| N#Cc1cccnc1 | – | inactive |
| CC(C)O.CC(C)O.OCCN(CCO)CCO.OCCN(CCO)CCO.[Ti] | – | inactive |
| Cc1cc(C)cc(C)c1 | – | inactive |
| O=C(N[C@H]1CN2CCC1CC2)c1ccc2c(c1)OCCO2 | – | inactive |
